Potency data for nine compounds are collected here from PubChem BioAssay (NCATS).

Experiment [1] can be described thus: Primary qHTS for small molecule stabilizers of the endoplasmic reticulum resident proteome: Secreted ER Calcium Modulated Protein (SERCaMP) assay (AID 1508630). The procedure, abridged:
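The SH-SY5Y reporter protocol was run at 3 concentrations up to 38.3 uM (primary) or 11 concentrations (follow-up): 16 h compound, 100 nM thapsigargin for 4 h, then extracellular luciferase luminescence.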
(In general: qHTS replaces the single test concentration by a dilution series.)

Experiment [2] can be described thus: Primary qHTS for inhibitors of nuclear receptor binding SET domain protein 2 (NSD2) in an isogenic RCH-ACV NSD2 p.E1099K mutant (9B) (AID 1645876). Further: nearly all actives have a fitted effect of over 70% in size. Further: potency means the concentration at half of the fitted maximal effect.
A short description of experiment [3]: Primary qHTS for inhibitors of nuclear receptor binding SET domain protein 2 (NSD2) in an RCH-ACV wild type WT cells (2C) (AID 1645877). Further: nearly all actives have a fitted effect of over 70% in size. Further: potency means the concentration at half of the fitted maximal effect.

Values joined by “and” are separate entries in the source; they are usually repeats but may differ in a detail not shown here. Equal values may be shown once. Results filed as inconclusive are left out. Active and inactive are the calls of the source. The call rests on the fitted dose curve; in most records, active means well fitted curve in the direction sought with a large enough effect; inconclusive means small, poorly fitted or top-dose-only effect, or another doubt; inactive means no such curve, though single readings can be large; an effect the other way counts as inactive or inconclusive.

For the compound `COC(=O)Nc1ccc(-c2nc(N3CCOCC3)c3cnn(C4CCN(Cc5cccnc5)CC4)c3n2)cc1`, the Potency entry in experiment [1] is “inactive”. For the same compound, the figures for the Potency in experiment [2] and in experiment [3] were 833 nM (active) and 662 nM (active), respectively.
Regarding `CC(C)c1ccc(Cn2ccc3c4c(N)nc(NC5CC5)nc4ccc32)cc1`, the Potency entry in experiment [1] was “inactive”. For the same compound, the Potency in experiment [2] is 372 nM (active); in experiment [3], 417 nM (active).
Regarding `CC(O)C1C(=O)N2C(C(=O)O)=C(SC3CNC(C(=O)N(C)C)C3)C(C)C12` (configuration not stated), the Potency entry in experiment [1], in experiment [2] and in experiment [3] was “inactive” in each case.
`CCn1nnc2c(N3CCOCC3)nc(-c3ccc(NC(=O)Nc4ccc(C(=O)N5CCN(C)CC5)cc4)cc3)nc21`: in experiment [1], the Potency entry is “inactive”. The Potency in experiment [2] is 18.3 nM (active) and 41.7 nM (active); in experiment [3], 46.1 nM (active) and 59 nM (active).
`CC(C)[C@H](C(=O)Nc1ccc(C(=O)NO)cc1)c1ccccc1`: the Potency result in experiment [1], in experiment [2] and in experiment [3] was “inactive” in each case.
As for `CC(C)(C)OC(=O)Nc1ccc(-c2cc(C(=O)NCCCCCCC(=O)NO)no2)cc1`, the Potency result in experiment [1] is “inactive”. For the same compound, the Potency in experiment [2] is 1480 nM (active); in experiment [3] it was 1320 nM (active).
On to `COC(=O)Nc1nc2ccc(C(=O)c3ccc(F)cc3)cc2[nH]1`, for which, in experiment [1], the Potency result was “inactive”. The Potency in experiment [2] is 1.29 µM (active) and 468 nM (active); in experiment [3], 1.03 µM (active) and 372 nM (active).
`Nc1cccc(-c2cc3c(Oc4cccc(O)c4)ncnc3[nH]2)c1`: the Potency result in experiment [1] is “inactive”. The Potency in experiment [2] is 1.15 µM (active) and 1.05 µM (active); in experiment [3] it was 1.15 µM (active) and 833 nM (active).
Regarding `COc1cc2c(cc1-c1c(C)noc1C)ncc1[nH]c(=O)n([C@H](C)c3ccccn3)c12`, the Potency result in experiment [1] was “inactive”. Moreover, the Potency in experiment [2] and in experiment [3] was 468 nM (active) each time.
